Source: PubChem BioAssay AID652154 (Broad Institute, 2013)
In all, about 360,000 compounds went through this assay and about 4,200 (1.2%) were called active. This excerpt belongs to a sample that is enriched for actives. Unmarked numbers belong to inactive results.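 Rule for the calls: active = mean replicate inhibition at least 60% with every replicate also reaching 60%; inconclusive = only one of the two criteria is met; inactive = mean below 60% and not all replicates reaching 60%.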

test: PAX8 transcriptional activity inhibition in RMG-I – RMG-I cells, luciferase, single concentration, primary screen (AID 652154); conditions: RMG-I TPO-luciferase reporter, SteadyGlo, 24 h; at 12.6 µM; stronger effect = higher value;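 note: luciferase light reporting Pax8 driven TPO promoter activity; plate controls were median of neutral control wells for no effect and mitoxantrone controls for full effect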

**Q.** Which inhibition does the source give for `COc1cc(SC)ccc1C(=O)Nc1nc(C)cs1` here?
**A.** Its inhibition is 72.7% (active).

**Q.** Which inhibition does the source give for `O=C(C[C@H]1C[C@H]2c3cc(NC(=O)CC4CC4)ccc3O[C@H]2[C@H](CO)O1)NCc1ccccn1` here?
**A.** Its inhibition is -23.5%.

**Q.** Which inhibition does the source give for `CC(=O)N1[C@@H](CO)[C@@H]2c3ccccc3N(S(=O)(=O)c3ccccc3)C[C@@H]21` here?
**A.** The inhibition was 7.26%.

**Q.** For `O=C(CCOc1ccccc1)NCc1ccccc1`, which inhibition is on record?
**A.** The inhibition was -18.5%.

**Q.** For `O=S(=O)(NCc1ccccn1)c1ccc(Br)s1`, which inhibition is on record?
**A.** The inhibition was -3.1%.

**Q.** For `O=C(N[C@H]1CC[C@H](CCNS(=O)(=O)c2ccc(F)cc2)O[C@H]1CO)C1CCC1`, which inhibition is on record?
**A.** The inhibition was 5.47%.

**Q.** With `COc1cccc2c1C(=O)c1c(O)c3c(c(O)c1C2=O)CC(O)(C(C)=NNC(=O)c1ccc(Cl)c(Cl)c1)CC3OC1CC(N)C(O)C(C)O1` (centres undefined) as the molecule, how does the inhibition read?
**A.** The inhibition was 107% (active).

**Q.** For `COCC#Cc1ccc2c(c1)O[C@H](CN(C)Cc1ccc3c(c1)OCO3)[C@H](C)CN([C@H](C)CO)S2(=O)=O`, which inhibition is on record?
**A.** Its inhibition is 0.398%.

**Q.** For `COc1ccc(OC)c(C2C3=C(N=c4s/c(=C\c5cccc(O)c5)c(=O)n42)c2ccccc2CC3)c1` (centres undefined), which inhibition is on record?
**A.** Its inhibition is 64.2% (active).

**Q.** With `O=C(C[C@@H]1CC[C@H]2[C@@H](COC[C@H](O)CN2Cc2ccc(F)cc2)O1)N1CCc2ccccc2C1` as the molecule, how does the inhibition read?
**A.** Its inhibition is -7.32%.

**Q.** Which inhibition does the source give for `C/C=C/c1ccc([C@H]2[C@@H](CO)N(C(=O)CN(C)C)C23CN(C(=O)C2CCCC2)C3)cc1` here?
**A.** The inhibition was -21.3%.

**Q.** With `O=C(COC(=O)/C=C/c1cccc(Cl)c1)NCc1cccs1` as the molecule, how does the inhibition read?
**A.** The inhibition was 6.69%.

**Q.** With `COc1ccc(S(=O)(=O)Nc2cccc3c2O[C@@H](CN(C)C(=O)Nc2ccccc2)[C@@H](C)CN([C@H](C)CO)C3=O)cc1` as the molecule, how does the inhibition read?
**A.** Its inhibition is 11%.

**Q.** With `Cc1noc(/C=C/c2ccco2)c1S(=O)(=O)N1CCC(C(=O)Nc2ccc(Cl)cn2)CC1` as the molecule, how does the inhibition read?
**A.** Its inhibition is 74.4% (active).

**Q.** With `C[C@@H](O)C#Cc1ccc([C@@H]2[C@H]3CN(S(=O)(=O)c4ccccc4)CCCCN3[C@H]2CO)cc1` as the molecule, how does the inhibition read?
**A.** The inhibition was -13.8%.

**Q.** Which inhibition does the source give for `C[C@@H]1CCCCO[C@H](CN(C)C(=O)NC2CCCCC2)[C@H](C)CN([C@@H](C)CO)C(=O)c2cc(NC(=O)Nc3ccc(F)cc3)ccc2O1` here?
**A.** Its inhibition is 52.5%.

**Q.** With `O=C(OCC(=O)N1CCN(C(=O)c2ccco2)CC1)c1cccc(O)c1` as the molecule, how does the inhibition read?
**A.** The inhibition was -23.5%.

**Q.** Which inhibition does the source give for `COc1ccc(S(=O)(=O)Nc2ccc3c(c2)C(=O)N([C@@H](C)CO)C[C@@H](C)[C@H](CN(C)C(=O)CCC(F)(F)F)OCCCC[C@H](C)O3)cc1` here?
**A.** The inhibition was 6.54%.

**Q.** Which inhibition does the source give for `O=C(CN1C(=O)c2ccccc2S1(=O)=O)N1CCc2ccccc21` here?
**A.** Its inhibition is 90.5% (active).

**Q.** With `C[C@H]1CN([C@@H](C)CO)C(=O)c2c(c3ccccc3n2C)-c2ccccc2CO[C@@H]1CN(C)Cc1ccc2c(c1)OCCN2C` as the molecule, how does the inhibition read?
**A.** Its inhibition is -18%.

**Q.** For `OC[C@H]1[C@H](c2ccc(-c3ccccc3F)cc2)[C@H]2CN(Cc3cncnc3)CCCCN21`, which inhibition is on record?
**A.** Its inhibition is 1.13%.

**Q.** With `COc1ccc2[nH]c(C(=O)N/N=C/c3cc(OC)c(OC)c(OC)c3)cc2c1` as the molecule, how does the inhibition read?
**A.** Its inhibition is 85.3% (active).

**Q.** For `COc1ccc(CNC(=O)COC(=O)C(CCSC)N2C(=O)c3ccccc3C2=O)cc1` (centres undefined), which inhibition is on record?
**A.** The inhibition was -2%.

**Q.** Which inhibition does the source give for `O=C(C[C@@H]1CC[C@@H]2[C@H](COC[C@H](O)CN2C(=O)Nc2cccc(Cl)c2)O1)NCCCN1CCOCC1` here?
**A.** Its inhibition is -32.8%.
